The panel holds about 83,000 compounds, 20% with a hit somewhere; the sample as a whole holds those more often.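 Results are percent growth after 48 hours of single-concentration exposure. 100 means growth as in untreated cells, lower positive values show inhibition; negative values down to -100 show cell death.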 Active and inactive are the calls of the source.
The compounds below were run on NCI-H226 lung (assay: NCI-60 one-dose screen, 48 h (100 = growth as untreated, 0 = no growth, -100 = all killed)). Conditions: 10 µM unless noted.
Experimental: Growth inhibition of the NCI-H226 human Non-Small Cell Lung tumor cell line is measured as a screen for anti-cancer activity. Cells are grown in 96 well plates and exposed to the test compound for 48 hours. Compounds are tested at a single concentration, which is 10^-5 M for most compounds. The reported endpoint is percent growth (GI% or GIPRCNT), where numbers from 0 - 100% represent growth inhibition, and numbers from -100% - 0 represent cell death. For example, a value of 40 represents 60% growth inhibition. A value of 0 means no net growth occurred over the course of the experiment. A value of -40 indicates 40% of cells at the beginning of the experiment died by the end of the experiment. A value of -100 means all cells are dead at the end of the experiment.
NCI-60 Human Tumor Cell Lines Screen was performed using the standard one-dose NCI protocol, which is described in more detail at https://dtp.cancer.gov/discovery_development/nci-60/default.htm.
Compounds with GIPRCNT values below 10 were considered active. Activity score was based on GIPRCNT using the following formula: […]
Score is 0 for GIPRCNT values of 100 or above, 50 for GIPRCNT values of 0, and 100 for GIPRCNT values of -100.

| SMILES | growth |
| --- | --- |
| COc1cc(/C=N/NC(=O)Cn2c(-c3ccc(C)o3)nc3ccccc32)ccc1OCc1ccccc1 | 84.4% (inactive) |
| CCCCCCCCCCCCCC | 106% (inactive) |
| CN(C)CCCn1c(=O)c2cc([N+](=O)[O-])ccc2c2cnc3[nH]ccc3c21 | 44.3% (inactive) |
| C[C@@H]1CC2C3CCC4=CC(=O)C=C[C@]4(C)[C@@]3(Cl)[C@@H](O)C[C@]2(C)[C@@]1(OC(=O)c1ccco1)C(=O)CCl (stereo not given in full) | 62.8% (inactive) |
| Nc1c(N)c2ccccc2c2ccccc12 | 92.2% (inactive) |
| COc1ccc(NC(=O)c2sc3c(=O)[nH]c(C(F)(F)F)nc3c2C)cc1 | 97.7% (inactive) |
| O=c1oc2ccccc2cc1-c1cc(-c2ccc(-c3cc(-c4cc5ccccc5oc4=O)nc(-c4cc5ccccc5oc4=O)c3)cc2)cc(-c2cc3ccccc3oc2=O)n1 | 97.8% (inactive) |
| CN(C)c1nc(-c2ccco2)n2nc(-c3ccc(Cl)cc3)cc2n1 | 52% (inactive) |
| O=C(NCCN1CCCC1)n1cc(-c2ccncc2)c(-c2cc(O)cc(Cl)c2)n1 | 93.9% (inactive) |
| O=C(NCCN1CCCCC1)n1cc(-c2ccncc2)c(-c2ccc(Cl)c(O)c2)n1 | 102% (inactive) |
| CC(=O)N1N=C(C2C(=O)N(C)C(=O)N(C)C2=O)CC1c1ccccc1C(=O)O (stereo not given) | 108% (inactive) |
| CN1CCC2(CC1)N=C(SCC(=O)Nc1cnc3ccccc3c1)C(c1ccc(Br)cc1)=N2 | 57.6% (inactive) |
| CC1OC(n2c3ccccc3c3c4c(c5c6ccccc6[nH]c5c32)C(=O)N(CCN2CCOCC2)C4=O)CC(O)C1O (stereo not given) | 17% (inactive) |
| CCOC(=O)c1ccc2c(c1)nc(-c1ccc(Cl)cc1)n2-c1cc(C(C)(C)C)[nH]n1 | 29.5% (inactive) |
| COc1ccc(C(=O)O)cc1.[Ag] | 101% (inactive) |
| COc1ccc(CNc2c3ccccc3nc3ccc(OC)cc23)cc1 | 33.8% (inactive) |
| NC(=O)c1ccc[n+](Cc2ccccc2)c1 | 102% (inactive) |
| O=C(Nc1cccc(-n2ccc3c(NC(=O)c4ccccc4)nccc32)c1)c1ccc(N2CCOCC2)c(C(F)(F)F)c1 | 33.5% (inactive) |
| Cc1cc(-c2ccc(N=Nc3c(S(=O)(=O)O)cc4cc(S(=O)(=O)O)cc(O)c4c3O)c(C)c2)ccc1N=Nc1c(S(=O)(=O)O)cc2cc(S(=O)(=O)O)cc(O)c2c1O | 99.3% (inactive) |
| CC[C@]1(O)C[C@H]2CN(CCc3c([nH]c4ccccc34)C(C(=O)OC)(c3cc4c(cc3OC)N(C)[C@H]3[C@@](O)(C(=O)OC)[C@H](OC(C)=O)[C@]5(CC)[C@@H]6C[C@@H]6CN6CC[C@]43[C@@H]65)C2)C1 (stereo not given in full) | -25.3% (active) |

| SMILES | growth |
| --- | --- |
| NC(=O)N/N=C\c1ccc([N+](=O)[O-])o1 | 101% (inactive) |
| Oc1c(C(Nc2cccc3ccccc23)c2ccccc2)ccc2cccnc12 (stereo not given) | 50.6% (inactive) |
| NC(N)=N/N=C/c1cccc(Cl)c1Cl | 84.8% (inactive) |
| Cc1ccc(C(CN(C)C)C(=O)c2ccccc2)cc1 (stereo not given) | 80.9% (inactive) |
| C[C@H](NC(=O)c1snnc1C1CC1)c1c(F)cccc1Cl | 96.1% (inactive) |
| O=C(/C=C/c1ccc(F)cc1)N1CCN(C(=O)/C=C/c2ccc(C(F)(F)F)cc2)CC1 | 108% (inactive) |
| Cc1[nH]c2ccccc2c1C1=CC(=O)C=CC1=O | 94.2% (inactive) |
| CN1C(=O)C(C(=O)/C=C/c2ccccc2C(=O)O)C(=O)N(C)C1=O | 99.5% (inactive) |
| Cc1ccncc1NC=O | 101% (inactive) |
| CC1(C)CC(=O)c2cc3c(N)c(C(=O)Nc4ccc(Cl)cc4)sc3nc2C1 | 108% (inactive) |
| NC(N)=NC1CCCCC1 | 101% (inactive) |
| O=C(Nc1cccc(C2=NCCN2)c1)c1ccc(N=Nc2ccc(C(=O)Nc3cccc(C4=NCCN4)c3)cc2)cc1 | 81.5% (inactive) |
| Nc1c(C(=O)C[C@@H](N)CO)ccc2c1C(=O)CCO2 | 76.3% (inactive) |
| COc1ccc(/C(C)=N/NC(=O)c2ccc(S(C)(=O)=O)cc2)cc1OC | 95.5% (inactive) |
| O=C1/C(=C/c2cc(F)cc(F)c2)Cc2cc(F)cc(F)c21 | 91.4% (inactive) |
| NC(N)=N/N=C/c1ccc(Cl)cc1 | 80.1% (inactive) |
| COC(=O)C(Br)(C(=O)OC)C(Br)C(Br)C(Br)c1ccccc1 (stereo not given) | 91.8% (inactive) |
| CCSc1cnnc2ccccc12 | 101% (inactive) |
| COc1cccc(-c2cc(-c3cccs3)c(C#N)c(=O)[nH]2)c1 | 110% (inactive) |
| CS(=O)(=O)c1ccc(C(=O)N/N=C/c2ccccc2Cl)cc1 | 97.4% (inactive) |

— PubChem BioAssay (NCI)
